# Key:
# Conditions in all cases: concentration: 1 μM, replicates: in singlicate; n = 1
# MAST1 = system: MAST1
# MEK1 = system: T1, MEK1
# T1 construct: gene MAP2K1
# MEK2 = system: T2, MEK2
# T2 construct: gene MAP2K2
# MEK3 = system: T3, MEK3
# T3 construct: gene MAP2K3
# MEK4 = system: T4, MEK4
# T4 construct: gene MAP2K4
# MEK5 = system: T5, MEK5
# T5 construct: gene MAP2K5
# MEK6 = system: T6, MEK6
# T6 construct: gene MAP2K6
# MELK = system: MELK
# MERTK = system: MERTK
# MET = system: MET
# MINK = system: T7, MINK
# T7 construct: gene MINK1
# MKK7 = system: MKK7
# MKNK1 = system: MKNK1
# MKNK2 = system: MKNK2
# MLCK = system: T8, MLCK
# T8 construct: gene MYLK3
# MLK1 = system: T9, MLK1
# T9 construct: gene MAP3K9
# MLK2 = system: MLK2
# MLK3 = system: MLK3
# MRCKA = system: MRCKA
# MRCKB = system: T10, MRCKB
# T10 construct: gene CDC42BPB
# 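Note: KINOMEscan kinase panel screen.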
SMILES,%Inh (MAST1),%Inh (MEK1),%Inh (MEK2),%Inh (MEK3),%Inh (MEK4),%Inh (MEK5),%Inh (MEK6),%Inh (MELK),%Inh (MERTK),%Inh (MET),%Inh (MINK),%Inh (MKK7),%Inh (MKNK1),%Inh (MKNK2),%Inh (MLCK),%Inh (MLK1),%Inh (MLK2),%Inh (MLK3),%Inh (MRCKA),%Inh (MRCKB)
COC(=O)c1cccc(NC(=O)NC2CCN(c3ccnc(Nc4ccc(F)cc4)n3)C2)c1 (stereo not drawn) [GSK1379725],0%,0%,0%,0%,36%,12%,0%,0%,2%,0%,0%,0%,0%,1%,0%,0%,0%,0%,4%,0%
O=C1NC(=O)C(c2ccc(Cl)cc2)=C1Nc1ccc(O)cc1 [SB-340867],24%,0%,0%,9%,0%,8%,0%,1%,0%,0%,11%,0%,0%,0%,0%,0%,0%,4%,8%,0%
COc1ccc(Nc2nccc(NCCNC(=O)Nc3cc(C)ccc3C)n2)cc1 [GSK1379899],0%,0%,0%,0%,0%,66%,0%,0%,11%,0%,0%,0%,0%,0%,0%,0%,36%,5%,1%,0%
c1ccc(-c2ccnc3[nH]ccc23)cc1 [SB-693578],44%,49%,29%,10%,28%,45%,0%,0%,15%,0%,19%,0%,0%,25%,0%,0%,0%,0%,15%,0%
CCc1ccc(-c2ccc3c(c2)-c2n[nH]cc2S(=O)(=O)N3C)cc1,0%,10%,86%,13%,0%,8%,0%,9%,0%,0%,2%,0%,0%,0%,16%,13%,16%,0%,0%,6%
COc1cccc(NC(=O)Nc2ccc(C)c(-c3ccc(C(=O)Nc4ccncc4)cc3)c2)c1 [GSK1398474],0%,0%,0%,0%,42%,8%,0%,0%,35%,16%,6%,14%,4%,24%,6%,10%,14%,31%,13%,3%
NS(=O)(=O)c1cccc(N/C=C2\C(=O)Nc3ccc(S(=O)(=O)Cc4c(Cl)cccc4Cl)cc32)c1 [GSK398099],0%,0%,0%,1%,23%,14%,0%,0%,0%,23%,80%,0%,0%,12%,0%,0%,0%,0%,15%,0%
COc1nccc(-c2c(-c3ccc(F)cc3)ncn2CCCN2CCOCC2)n1 [SB-282852],20%,0%,25%,31%,23%,7%,0%,0%,19%,0%,0%,23%,54%,42%,0%,0%,0%,0%,12%,0%
COc1ccc(Nc2nccc(N3CCC(NC(=O)C(C)c4ccc(Cl)cc4)C3)n2)cc1 (stereo not drawn) [GSK1379735],0%,0%,0%,0%,20%,13%,0%,7%,33%,0%,1%,10%,12%,2%,14%,0%,43%,21%,15%,2%
Cc1ccccc1Cn1ccn2c(=O)cc(N3CCOCC3)nc12 [GSK2269905],0%,0%,0%,0%,27%,13%,0%,0%,25%,0%,0%,0%,0%,10%,0%,0%,17%,3%,0%,0%
CS(=O)(=O)CCNCc1nc(-c2ccc3ncnc(Nc4ccc(OCc5ccccc5)c(Cl)c4)c3c2)cs1.Cl [GW582764],43%,0%,0%,0%,16%,84%,0%,0%,9%,0%,0%,0%,0%,0%,89%,0%,0%,0%,3%,0%
Nc1nccc(-c2c(-c3ccc(F)cc3)ncn2C2CCN(Cc3ccccc3)CC2)n1 [SB-219980],4%,7%,9%,19%,38%,28%,21%,15%,0%,0%,32%,0%,0%,0%,5%,11%,8%,0%,0%,20%
CNc1cc(-c2ccc3c(N)n[nH]c3c2)nc(N)n1 [GSK2224810],18%,2%,0%,0%,18%,37%,14%,48%,31%,0%,29%,0%,4%,31%,73%,7%,0%,2%,6%,8%
CNCc1ccc2nc(NC(=O)c3ccc(C(C)(C)C)cc3)cn2c1,50%,32%,27%,8%,30%,34%,11%,0%,5%,6%,53%,8%,17%,10%,14%,8%,0%,6%,6%,14%
O=C(Nc1n[nH]c2nc(-c3cccs3)c(Br)cc12)C1CC1 [SB-735297],26%,0%,0%,34%,99.3%,68%,0%,15%,15%,0%,28%,0%,46%,39%,90%,0%,0%,0%,16%,0%
CNc1nc(-c2ccc3c(N)n[nH]c3c2)cc(N2C[C@@H](C(=O)NC3CCCCC3)OC[C@H]2C)n1 [GSK2375584],0%,8%,11%,0%,11%,14%,0%,57%,2%,0%,11%,0%,10%,0%,0%,0%,23%,20%,4%,0%
Fc1ccc(-c2nc[nH]c2-c2ccncc2)cc1 [SB-217360],0%,36%,58%,32%,6%,66%,0%,0%,19%,0%,58%,9%,0%,0%,0%,0%,30%,1%,37%,27%
FC(F)(F)c1ccccc1-c1cc(-c2c[nH]nc2-c2ccccn2)ccn1 [GW679396],4%,0%,0%,0%,16%,0%,0%,0%,26%,0%,11%,0%,5%,0%,4%,0%,0%,1%,0%,0%
CC(=O)c1cccc(NC(=O)NC2CCN(c3ccnc(Nc4ccc(F)cc4)n3)C2)c1 (stereo not drawn) [GSK1379710],30%,6%,16%,9%,57%,34%,9%,12%,40%,0%,11%,0%,27%,0%,0%,0%,0%,3%,20%,0%
CC(=O)c1c(C)c2cnc(Nc3ccn(C)n3)nc2n(C2CCCC2)c1=O,0%,0%,0%,13%,0%,0%,4%,1%,0%,0%,8%,0%,0%,0%,0%,0%,21%,0%,0%,5%
Nc1ncnc2occ(-c3ccc4c(c3)CCN4C(=O)Cc3cc(F)ccc3F)c12 [GSK2645446],0%,0%,0%,0%,2%,92.3%,0%,3%,34%,0%,0%,0%,0%,0%,0%,0%,10%,6%,22%,0%

# Source: publication PMC5540273 (PLoS ONE, 2017)
